Measurements published in the supplement of paper PMC4466140.

target: ScBbc1; test: SPOT peptide array binding signal intensity (averaged, normalized) (arbitrary units (background-subtracted, floor 0; scale differs between SH3 domains)); higher = stronger binding of the SH3 domain to the peptide
Experimental: (§1)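 GST-tagged SH3 domains from S. cerevisiae (Sc), A. gossypii (Ag), C. albicans (Ca) and S. pombe (Sp) were incubated at 10 ug/ml overnight at 4 C on cellulose SPOT membranes carrying 292 synthetic 15-mer peptides mined from the S. cerevisiae proteome (cysteines replaced by serines). Binding was detected with anti-GST antibody, HRP secondary and chemiluminescence, quantified with Genespotter, and reported as normalized spot intensities averaged over biological replicates.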

Binder	SPOT peptide array binding signal intensity
RRSKSLPITPKSIFN	11

target: ScBem1-D1; test: as above
Experimental: as §1

Binder	SPOT peptide array binding signal intensity
RRSKSLPITPKSIFN	88

target: ScBzz1-D1; test: as above
Experimental: as §1

Binder	SPOT peptide array binding signal intensity
RRSKSLPITPKSIFN	31

target: ScBzz1-D2; test: as above
Experimental: as §1

Binder	SPOT peptide array binding signal intensity
RRSKSLPITPKSIFN	12.5

target: ScCyk3; test: as above
Experimental: as §1

Binder	SPOT peptide array binding signal intensity
RRSKSLPITPKSIFN	54

target: ScFus1; test: as above
Experimental: as §1

Binder	SPOT peptide array binding signal intensity
RRSKSLPITPKSIFN	47.5

target: ScHof1; test: as above
Experimental: as §1

Binder	SPOT peptide array binding signal intensity
RRSKSLPITPKSIFN	≤ 0

target: ScHse1; test: as above
Experimental: as §1

Binder	SPOT peptide array binding signal intensity
RRSKSLPITPKSIFN	420

target: ScLsb1; test: as above
Experimental: as §1

Binder	SPOT peptide array binding signal intensity
RRSKSLPITPKSIFN	2.5

target: ScLsb2; test: as above
Experimental: as §1

Binder	SPOT peptide array binding signal intensity
RRSKSLPITPKSIFN	1

target: ScLsb3; test: as above
Experimental: as §1

Binder	SPOT peptide array binding signal intensity
RRSKSLPITPKSIFN	≤ 0

target: ScLsb4; test: as above
Experimental: as §1

Binder	SPOT peptide array binding signal intensity
RRSKSLPITPKSIFN	8

target: ScMyo3; test: as above
Experimental: as §1

Binder	SPOT peptide array binding signal intensity
RRSKSLPITPKSIFN	8.5

target: ScMyo5; test: as above
Experimental: as §1

Binder	SPOT peptide array binding signal intensity
RRSKSLPITPKSIFN	2

target: ScNbp2; test: as above
Experimental: as §1

Binder	SPOT peptide array binding signal intensity
RRSKSLPITPKSIFN	47

target: ScPex13; test: as above
Experimental: as §1

Binder	SPOT peptide array binding signal intensity
RRSKSLPITPKSIFN	≤ 0

target: ScRvs167; test: as above
Experimental: as §1

Binder	SPOT peptide array binding signal intensity
RRSKSLPITPKSIFN	0.333

target: ScSho1; test: as above
Experimental: as §1

Binder	SPOT peptide array binding signal intensity
RRSKSLPITPKSIFN	4000

target: ScSla1-D1-D2; test: as above
Experimental: as §1

Binder	SPOT peptide array binding signal intensity
RRSKSLPITPKSIFN	2340

target: ScSla1-D3; test: as above
Experimental: as §1

Binder	SPOT peptide array binding signal intensity
RRSKSLPITPKSIFN	54

target: SpAbp1-D1; test: as above
Experimental: as §1

Binder	SPOT peptide array binding signal intensity
RRSKSLPITPKSIFN	205

target: SpBbc1; test: as above
Experimental: as §1

Binder	SPOT peptide array binding signal intensity
RRSKSLPITPKSIFN	1.5

target: SpBzz1-D1; test: as above
Experimental: as §1

Binder	SPOT peptide array binding signal intensity
RRSKSLPITPKSIFN	204

target: SpBzz1-D2; test: as above
Experimental: as §1

Binder	SPOT peptide array binding signal intensity
RRSKSLPITPKSIFN	≤ 0

target: SpCyk3; test: as above
Experimental: as §1

Binder	SPOT peptide array binding signal intensity
RRSKSLPITPKSIFN	3

target: SpHof1; test: as above
Experimental: as §1

Binder	SPOT peptide array binding signal intensity
RRSKSLPITPKSIFN	2190

target: SpHof1-2; test: as above
Experimental: as §1

Binder	SPOT peptide array binding signal intensity
RRSKSLPITPKSIFN	1340

target: SpHof1-3; test: as above
Experimental: as §1

Binder	SPOT peptide array binding signal intensity
RRSKSLPITPKSIFN	1120

target: SpHse1; test: as above
Experimental: as §1

Binder	SPOT peptide array binding signal intensity
RRSKSLPITPKSIFN	216

target: SpLsb1; test: as above
Experimental: as §1

Binder	SPOT peptide array binding signal intensity
RRSKSLPITPKSIFN	≤ 0

target: SpLsb4; test: as above
Experimental: as §1

Binder	SPOT peptide array binding signal intensity
RRSKSLPITPKSIFN	64.5

target: SpMyo1; test: as above
Experimental: as §1

Binder	SPOT peptide array binding signal intensity
RRSKSLPITPKSIFN	24.8

target: SpNbp2; test: as above
Experimental: as §1

Binder	SPOT peptide array binding signal intensity
RRSKSLPITPKSIFN	39.5

target: SpPex13; test: as above
Experimental: as §1

Binder	SPOT peptide array binding signal intensity
RRSKSLPITPKSIFN	5

target: SpRvs167; test: as above
Experimental: as §1

Binder	SPOT peptide array binding signal intensity
RRSKSLPITPKSIFN	4.33

target: SpSla1-D1-D2; test: as above
Experimental: as §1

Binder	SPOT peptide array binding signal intensity
RRSKSLPITPKSIFN	1130

target: SpSla1-D3; test: as above
Experimental: as §1

Binder	SPOT peptide array binding signal intensity
RRSKSLPITPKSIFN	≤ 0
